# Measurements from publication PMC5540273 (PLoS ONE, 2017).
# Legend:
# Conditions in all cases: concentration: 1 μM, replicates: in singlicate; n = 1
# FGFR4 = system: FGFR4
# FGR = system: FGR
# FLT1 = system: FLT1
# FLT3-autoinhibited = system: FLT3-autoinhibited
# FLT3 = system: FLT3
# FLT4 = system: FLT4
# FRK = system: FRK
# FYN = system: FYN
# GAK = system: GAK
# GCN2(Kin.Dom.2,S808G) = system: T1, GCN2(Kin.Dom.2,S808G)
# T1 construct: gene EIF2AK4
# GRK1 = system: GRK1
# GRK2 = system: T2, GRK2
# T2 construct: gene ADRBK1
# GRK3 = system: T3, GRK3
# T3 construct: gene ADRBK2
# GRK4 = system: GRK4
# GRK7 = system: GRK7
# GSK3A = system: GSK3A
# GSK3B = system: GSK3B
# HASPIN = system: T4, HASPIN
# T4 construct: gene GSG2
# HCK = system: HCK
# HIPK1 = system: HIPK1
# 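Further: KINOMEscan kinase panel screen.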
SMILES,%Inh (FGFR4),%Inh (FGR),%Inh (FLT1),%Inh (FLT3-autoinhibited),%Inh (FLT3),%Inh (FLT4),%Inh (FRK),%Inh (FYN),%Inh (GAK),"%Inh (GCN2(Kin.Dom.2,S808G))",%Inh (GRK1),%Inh (GRK2),%Inh (GRK3),%Inh (GRK4),%Inh (GRK7),%Inh (GSK3A),%Inh (GSK3B),%Inh (HASPIN),%Inh (HCK),%Inh (HIPK1)
c1ccc(-c2ccc3c(-c4ccnc(Nc5ccc6c(c5)OCCO6)n4)cnn3n2)cc1 [GW818941],10%,23%,31%,18%,36%,36%,9%,32%,28%,11%,0%,7%,0%,11%,0%,12%,0%,0%,16%,0%
Cl.Fc1ccccc1COc1ccc(Nc2ncnc3ccc(-c4nnc(C(F)(F)F)o4)cc23)cc1Cl [GW424170],0%,6%,18%,0%,0%,3%,0%,0%,0%,0%,0%,0%,0%,0%,0%,17%,0%,0%,0%,1%
O=C(CCO)NCCn1ccc2ncnc(Nc3ccc(Oc4cccc(C(F)(F)F)c4)c(Cl)c3)c21,0%,5%,0%,0%,0%,0%,0%,0%,0%,0%,13%,0%,0%,0%,0%,6%,0%,0%,36%,19%
COc1ccc(-c2oc3ncnc(N)c3c2-c2ccc(OC)cc2)cc1 [SB-589132],3%,43%,21%,18%,13%,12%,17%,46%,48%,41%,0%,0%,70%,9%,0%,15%,0%,64%,14%,0%
O=C(NCCCN1CCCC1=O)c1cnc(NCc2cc(Cl)ccc2Cl)nc1NC1CCNCC1,0%,1%,0%,0%,0%,7%,0%,6%,0%,0%,33%,2%,22%,0%,68%,0%,0%,0%,3%,5%
C[C@@H]1CCN(C(=O)CO)C[C@@H]1N(C)c1ncnc2[nH]ccc12,0%,0%,0%,0%,0%,0%,3%,0%,0%,7%,16%,17%,22%,0%,25%,0%,0%,8%,25%,15%
FC(F)(F)c1ccc(-c2nn3ncccc3c2-c2ccnc(Nc3cccc(C(F)(F)F)c3)n2)cc1 [GW828205],3%,58%,12%,0%,0%,8%,0%,0%,0%,0%,11%,0%,0%,25%,0%,1%,10%,0%,10%,39%
Cc1cc(N2CCC(NS(=O)(=O)c3ccc(F)cc3)CC2)nc(Nc2cccc(C#N)c2)n1.O=C(O)C(F)(F)F [GSK1653537],0%,26%,35%,0%,4%,0%,8%,19%,0%,6%,0%,0%,16%,22%,0%,0%,0%,0%,0%,0%
